According to PubChem BioAssay (Tox21):
Results filed as inconclusive are left out. Activity calls are given as the source filed them. The call rests on the fitted dose curve; in most records, active means well fitted curve in the direction sought with a large enough effect in the repeat runs; inconclusive means weak or mixed curves; inactive means no such curve, though single readings can be large; an effect the other way counts as inactive or inconclusive.

Columns and labels:
[1] = A CellTox Green Cytotoxicity Assay to monitor cytotoxicity in HEK293 cells - 40 hour (AID 1224871); further: nearly all actives have a fitted effect of over 45% in size
Procedure, shortened: (§1)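 Cells (HEK293, 600/well) and dye reagent are dispensed together. After 5 h at 37 C, 23 nL compound is pinned in. Plates stay at 37 C for 40 h with fluorescence read at 0h, 8h, 16h, 24h, 32h and 40h.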

[2] = qHTS RealTime-Glo MT Cell Viability Assay in HEK293 cells - 16 hour (AID 1224872); further: top concentration of the series differs between compounds; nearly all actives have a fitted effect of over 50% in size
Procedure, shortened: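 Assay medium contained NanoLuc luciferase plus cell-permeant prosubstrate, added with HEK293 cells at 600 cells/well. After 5 h at 37 C/5% CO2 compounds were added; plates stayed at 37 C for 40 h with serial luminescence reads.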

[3] = qHTS RealTime-Glo MT Cell Viability Assay in HEK293 cells - 40 hour (AID 1224874); conditions: RealTime-Glo luminescence; max response: hits give low values; further: nearly all actives have a fitted effect of over 50% in size
Procedure, shortened: (§2)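 Real-time viability in HEK293: signal arises when living cells convert a prosubstrate for NanoLuc in the medium, so luminescence tracks viable cell number. Compound (23 nL, DMSO) added 5 h post-seeding; kinetic reads at 0–40 h, 37 C.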

[4] = A CellTox Green Cytotoxicity Assay to monitor cytotoxicity in HEK293 cells - 24 hour (AID 1224875); further: series mostly up to about 77 µM; nearly all actives have a fitted effect of over 45% in size
Procedure, shortened: as §1

[5] = A CellTox Green Cytotoxicity Assay to monitor cytotoxicity in HepG2 cells - 16 hour (AID 1224876); further: nearly all actives have a fitted effect of over 45% in size
Procedure, shortened: (§3)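 Cells and non-lytic dye reagent are dispensed together (600 HepG2 cells/well) and incubated 5 h before DMSO compound transfer. Kinetic fluorescence is then recorded in the same wells during 40 h at 37 C.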

[6] = A CellTox Green Cytotoxicity Assay to monitor cytotoxicity in HepG2 cells - 24 hour (AID 1224878); further: nearly all actives have a fitted effect of over 45% in size
Procedure, shortened: as §3

[7] = A CellTox Green Cytotoxicity Assay to monitor cytotoxicity in HepG2 cells - 40 hour (AID 1224879); further: nearly all actives have a fitted effect of over 40% in size
Procedure, shortened: as §3

[8] = qHTS RealTime-Glo MT Cell Viability Assay in HEK293 cells - 0 hour (AID 1224880)
Procedure, shortened: as §2

[9] = qHTS RealTime-Glo MT Cell Viability Assay in HepG2 cells - 8 hour (AID 1224873); further: nearly all actives have a fitted effect of over 55% in size
Procedure, shortened: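 HepG2 cells (600/well) mixed with RealTime-Glo MT reagent, settled 5 h at 37 C/5% CO2 before compound addition. Nonlytic NanoLuc luminescence from viable-cell prosubstrate reduction read repeatedly during 40 h treatment at 37 C.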

[10] = qHTS RealTime-Glo MT Cell Viability Assay in HepG2 cells - 32 hour (AID 1224877); further: nearly all actives have a fitted effect of over 55% in size
Procedure, shortened: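 qHTS, HepG2, 600 cells/well, RealTime-Glo (NanoLuc + prosubstrate) added with cells; 5 h preincubation; DMSO compound addition; 37 C; luminescence at 0/8/16/24/32/40 h.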
On the % scale 0 is the no-effect control and ±100 the full control effect.

CCCN1CCC[C@@H]2Cc3[nH]ncc3C[C@H]21
inactive: Potency [1] | Potency [2] | max response [3] 2.6% | Potency [4] | Potency [5] | Potency [6] | Potency [7] | outcome [8]

Brc1c(Br)c(Br)c(Br)c(Br)c1Br
inactive: cytotoxicity increase [1] 4.32% [at 6.97 µM] | viability change, negative = cytotoxic [9] -1.77% [at 6.97 µM] | max response [3] 23.1% | activity change [4] 5.24% [at 6.97 µM, hits give high values] | cytotoxicity increase [5] -7.6% [at 6.97 µM] | activity change, negative = cytotoxic [10] -8.23% [at 6.97 µM] | cytotoxicity [6] -0.215% [at 6.97 µM] | cytotoxicity increase [7] -0.0521% [at 6.97 µM] | activity change, negative = cytotoxicity [8] 0% [at 6.97 µM]

Cc1ccc(Cl)c(O)c1
inactive: Potency [1] | outcome [9] | max response [3] 1.02% | Potency [4] | Potency [5] | Potency [10] | Potency [6] | Potency [7] | outcome [8]

C(COCC1CO1)OCC1CO1 (stereo not given)
inactive: Potency [1] | Potency [2] | Potency [4] | Potency [5] | Potency [10] | Potency [6] | Potency [7]

CCC(C)(C#N)N=NC(C)(C#N)CC (stereo not given)
inactive: Potency [1] | Potency [2] | max response [3] 2.46% | Potency [4] | Potency [10] | Potency [6] | Potency [7] | outcome [8]

O=c1[nH]oc2c1CCNC2
inactive: Potency [1] | Potency [2] | max response [3] 5.54% | Potency [4] | Potency [10] | outcome [8]

C#CC(C)(C)O
inactive: Potency [1] | outcome [9] | max response [3] 6.71% | Potency [4] | Potency [5] | Potency [10] | Potency [6] | Potency [7] | outcome [8]

O=c1[nH]c2ccccc2n1C1CCNCC1
inactive: Potency [1] | outcome [9] | max response [3] 2.11% | Potency [4] | Potency [5] | Potency [10] | Potency [6] | Potency [7]

C[N+]1(C)CCCCC1
inactive: Potency [1] | Potency [2] | max response [3] 19.2% | Potency [4] | Potency [5] | Potency [6] | Potency [7] | outcome [8]

O=c1[nH]c2ccccc2o1
inactive: Potency [1] | outcome [9] | max response [3] -0.283% | Potency [4] | Potency [5] | Potency [10] | Potency [6] | Potency [7] | outcome [8]

CC(=NC#N)N(C)Cc1ccc(Cl)nc1
inactive: Potency [1] | outcome [9] | max response [3] 8.58% | Potency [4] | Potency [5] | Potency [10] | Potency [6] | Potency [7] | outcome [8]

CCCOC(=O)Cc1ccc(OCC(=O)N(CC)CC)c(OC)c1
inactive: Potency [1] | outcome [9] | max response [3] -5.19% | Potency [4] | Potency [5] | Potency [10] | Potency [6] | Potency [7] | outcome [8]

CCOP(=S)(OCC)SCCl
inactive: Potency [2] | max response [3] -0.801% | Potency [4] | Potency [5] | Potency [10] | Potency [6] | Potency [7] | outcome [8]

CC#Cc1cc(C)nc(Nc2ccccc2)n1
inactive: Potency [1] | outcome [9] | Potency [4] | Potency [5] | Potency [6] | Potency [7]

C[C@H](CN1CCOCC1)C(C(=O)N1CCCC1)(c1ccccc1)c1ccccc1
inactive: Potency [1] | Potency [4] | Potency [10] | Potency [6] | Potency [7] | outcome [8]

Oc1ccc(Cc2ccc(O)cc2)cc1
inactive: Potency [1] | outcome [9] | Potency [4] | Potency [5] | Potency [10] | Potency [6] | Potency [7] | outcome [8]

C=CCN1CC[C@]23CCCC[C@H]2[C@H]1Cc1ccc(O)cc13
inactive: Potency [1] | outcome [9] | max response [3] 1.5% | Potency [4] | Potency [10] | Potency [6] | Potency [7] | outcome [8]

O=S1(=O)OCCO1
inactive: Potency [1] | outcome [9] | max response [3] 4.27% | Potency [4] | Potency [5] | Potency [6] | Potency [7] | outcome [8]

COc1ccc2c(C(=O)c3ccc(Cl)cc3)c(C)n(CC(=O)O)c2c1
inactive: Potency [1] | max response [3] 3.79% | Potency [4] | Potency [5] | Potency [10] | Potency [6] | Potency [7] | outcome [8]

O=C(Cl)/C=C/C(=O)Cl
inactive: Potency [1] | outcome [9] | Potency [4] | Potency [5] | Potency [10] | Potency [6] | Potency [7] | outcome [8]

ClC(Cl)(Cl)Cl
inactive: Potency [1] | outcome [9] | max response [3] 2.56% | Potency [4] | Potency [10] | Potency [6] | Potency [7] | outcome [8]

c1ccc2c(c1)CCNC2
inactive: Potency [1] | outcome [9] | Potency [4] | Potency [5] | Potency [10] | Potency [6] | Potency [7] | outcome [8]

O=[N+]([O-])CCO
inactive: Potency [1] | max response [3] 3.11% | Potency [4] | Potency [10] | outcome [8]
